Measured values reported in PubChem BioAssay (NCATS).
Records with an inconclusive call do not appear. Activity calls are given as the source filed them. Calls come from the whole dose curve; as a rule, active = well fitted curve in the direction sought with a large enough effect; inconclusive = small, poorly fitted or top-dose-only effect, or another doubt; inactive = no such curve, though single readings can be large; an effect the other way counts as inactive or inconclusive.

How the values were obtained:
[1] = Quantitative High-Throughput drug screen in 47 multiple myeloma cell lines against the NCATS MIPE library collection: KMS12PE_JCRB cell viability assay (AID 1918972); note: nearly all actives have a fitted effect of over 30% in size
In short: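 Myeloma cells (500 per well) were exposed to MIPE 4.0 compounds by pin transfer and incubated 48 hours at 37C, 5% CO2. Viability was read as ATP by CellTiter-Glo luminescence, normalised to DMSO (100%) and media-only (0%) wells.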

[2] = Quantitative High-Throughput drug screen in 47 multiple myeloma cell lines against the NCATS MIPE library collection: KMS20_JCRB cell viability assay (AID 1918973); note: nearly all actives have a fitted effect of over 45% in size
In short: (§1)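 Steps: seed 500 cells per well; pin-transfer MIPE 4.0 library; incubate 48 h at 37C, 5% CO2, humidified; add CellTiter-Glo, 5 min room temperature; read luminescence.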

[3] = Quantitative High-Throughput drug screen in 47 multiple myeloma cell lines against the NCATS MIPE library collection: KMS26_JCRB cell viability assay (AID 1918975); note: nearly all actives have a fitted effect of over 45% in size
In short: as §1

[4] = Quantitative High-Throughput drug screen in 47 multiple myeloma cell lines against the NCATS MIPE library collection: MOLP8_DSMZ cell viability assay (AID 1918977); note: nearly all actives have a fitted effect of over 45% in size
In short: (§2)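 Myeloma cells (500/well) treated with MIPE 4.0 compounds for 48 h at 37 °C, 5% CO2. Viability read as ATP via CellTiter-Glo luminescence after 5 min at RT; DMSO-only wells = 100%, media-only = 0% viability.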

[5] = Quantitative High-Throughput drug screen in 47 multiple myeloma cell lines against the NCATS MIPE library collection: NCIH929_DSMZ cell viability assay (AID 1918978); note: nearly all actives have a fitted effect of over 35% in size
In short: as §2

[6] = Quantitative High-Throughput drug screen in 47 multiple myeloma cell lines against the NCATS MIPE library collection: OCIMY1_PLB cell viability assay (AID 1918979); note: nearly all actives have a fitted effect of over 35% in size
In short: as §2

[7] = Quantitative High-Throughput drug screen in 47 multiple myeloma cell lines against the NCATS MIPE library collection: MM1S_ATCC cell viability assay (AID 1918980); note: nearly all actives have a fitted effect of over 45% in size
In short: as §2

[8] = Quantitative High-Throughput drug screen in 47 multiple myeloma cell lines against the NCATS MIPE library collection: MM1R_ATCC cell viability assay (AID 1918981); note: nearly all actives have a fitted effect of over 35% in size
In short: as §2

[9] = Quantitative High-Throughput drug screen in 47 multiple myeloma cell lines against the NCATS MIPE library collection: LP1_DSMZ cell viability assay (AID 1918982); note: nearly all actives have a fitted effect of over 35% in size
In short: as §2

[10] = Quantitative High-Throughput drug screen in 47 multiple myeloma cell lines against the NCATS MIPE library collection: KMS28PE_JCRB cell viability assay (AID 1918983); note: nearly all actives have a fitted effect of over 35% in size
In short: as §2

[11] = Quantitative High-Throughput drug screen in 47 multiple myeloma cell lines against the NCATS MIPE library collection: KMS34_JCRB cell viability assay (AID 1918985); note: nearly all actives have a fitted effect of over 40% in size
In short: as §2

[12] = Quantitative High-Throughput drug screen in 47 multiple myeloma cell lines against the NCATS MIPE library collection: OCIMY5_PLB cell viability assay (AID 1918988); note: nearly all actives have a fitted effect of over 65% in size
In short: as §2

[13] = Quantitative High-Throughput drug screen in 47 multiple myeloma cell lines against the NCATS MIPE library collection: SKMM1_PLB cell viability assay (AID 1919863); conditions: SKMM1 myeloma viability, CellTiter-Glo ATP, 48 h; viability: stronger effect = lower value; note: nearly all actives have a fitted effect of over 35% in size
In short: as §2

[14] = Quantitative High-Throughput drug screen in 47 multiple myeloma cell lines against the NCATS MIPE library collection: U266_ATCC cell viability assay (AID 1919864); note: nearly all actives have a fitted effect of over 35% in size
In short: as §2

[15] = Quantitative High-Throughput drug screen in 47 multiple myeloma cell lines against the NCATS MIPE library collection: XG6_PLB cell viability assay (AID 1919865); note: nearly all actives have a fitted effect of over 40% in size
In short: as §2

[16] = Quantitative High-Throughput drug screen in 47 multiple myeloma cell lines against the NCATS MIPE library collection: KMS21BM_JCRB cell viability assay (AID 1918974); conditions: ATP luminescence, 48 h; viability: at 45.8 µM (top of the series) unless noted
In short: as §1

[17] = Quantitative High-Throughput drug screen in 47 multiple myeloma cell lines against the NCATS MIPE library collection: OPM1_PLB cell viability assay (AID 1918989); note: nearly all actives have a fitted effect of over 40% in size
In short: as §2

[18] = Quantitative High-Throughput drug screen in 47 multiple myeloma cell lines against the NCATS MIPE library collection: OCIMY7_PLB cell viability assay (AID 1918987); note: nearly all actives have a fitted effect of over 65% in size
In short: as §2

[19] = Quantitative High-Throughput drug screen in 47 multiple myeloma cell lines against the NCATS MIPE library collection: MMM1_PLB cell viability assay (AID 1918976); note: nearly all actives have a fitted effect of over 35% in size
In short: as §2

[20] = Quantitative High-Throughput drug screen in 47 multiple myeloma cell lines against the NCATS MIPE library collection: L363_DSMZ cell viability assay (AID 1918984); note: nearly all actives have a fitted effect of over 40% in size
In short: as §2
Potency is the fitted concentration of half-maximal effect.

COc1cc2nccc(Oc3ccc(NC(=O)NC4CC4)c(Cl)c3)c2cc1C(N)=O
active: Potency [1] 0.833 µM | Potency [2] 13.2 µM | Potency [3] 23.5 µM | Potency [4] 13.2 µM | Potency [5] 16.6 µM | Potency [6] 20.9 µM | Potency [7] 0.264 µM | Potency [8] 1.18 µM | Potency [9] 20.9 µM | Potency [10] 13.2 µM | Potency [11] 18.7 µM | Potency [12] 3.32 µM | Potency [13] 13.2 µM | Potency [14] 7.43 µM | Potency [15] 3.32 µM

Oc1ccc(C2CNCCc3c2cc(O)c(O)c3Cl)cc1 (stereo unspecified)
active: Potency [16] 18.7 µM | Potency [3] 1.32 µM | Potency [5] 16.6 µM | Potency [7] 3.32 µM | Potency [11] 14.8 µM | Potency [12] 16.6 µM
inactive: Potency [1] | Potency [2] | Potency [4] | Potency [6] | Potency [8] | Potency [9] | Potency [10] | Potency [17] | viability [13] 103% | Potency [14]

NC(=O)c1ccc(-c2nc(-c3ccc4c(c3)OCO4)c(-c3ccccn3)[nH]2)cc1
active: Potency [8] 7.43 µM | Potency [11] 2.64 µM | Potency [12] 9.35 µM
inactive: Potency [1] | Potency [2] | Potency [4] | Potency [5] | Potency [6] | Potency [7] | Potency [14] | Potency [15]

CC(c1cc2ccccc2s1)N(O)C(N)=O (stereo unspecified)
inactive: Potency [1] | Potency [2] | Potency [3] | Potency [4] | Potency [5] | Potency [6] | Potency [7] | Potency [8] | Potency [9] | Potency [10] | Potency [17] | viability [13] 118% | Potency [14] | Potency [15]

Cc1cc2c(C(C)C)c(O)c(O)c(C=O)c2c(O)c1-c1c(C)cc2c(C(C)C)c(O)c(O)c(C=O)c2c1O
active: Potency [1] 7.43 µM | Potency [2] 11.8 µM | Potency [3] 14.8 µM | Potency [5] 9.35 µM | Potency [6] 14.8 µM | Potency [7] 16.6 µM | Potency [8] 13.2 µM | Potency [9] 16.6 µM | Potency [10] 18.7 µM | Potency [11] 11.8 µM | Potency [12] 14.8 µM | Potency [13] 29.6 µM | Potency [15] 7.43 µM

NS(=O)(=O)c1cc2c(cc1Cl)NC=NS2(=O)=O
inactive: Potency [1] | Potency [2] | Potency [3] | Potency [4] | Potency [8] | Potency [9] | Potency [10] | Potency [11] | Potency [18] | Potency [12] | Potency [14]
active: viability [16] 201%

COc1ccc(-c2ccc3c(N4CCOCC4)nc(N4C[C@@H](C)O[C@@H](C)C4)nc3n2)cc1CO
active: Potency [1] 2.35 µM | Potency [2] 0.235 µM | Potency [16] 0.833 µM | Potency [3] 2.96 µM | Potency [19] 0.105 µM | Potency [4] 1.05 µM | Potency [5] 0.187 µM | Potency [6] 4.69 µM | Potency [7] 0.469 µM | Potency [8] 0.833 µM | Potency [9] 0.059 µM | Potency [10] 0.187 µM | Potency [20] 0.235 µM | Potency [11] 0.469 µM | Potency [12] 1.48 µM | Potency [13] 1.66 µM | Potency [14] 0.332 µM | Potency [15] 0.59 µM

CN[C@@H](C)C(=O)N[C@H]1CCCC[C@H]2CC[C@@H](C(=O)N[C@@H](c3ccccc3)c3cn(CCCCc4ccc(CCCCn5cc([C@@H](NC(=O)[C@@H]6CC[C@@H]7CCCC[C@H](NC(=O)[C@H](C)NC)C(=O)N76)c6ccccc6)nn5)cc4)nn3)N2C1=O
inactive: Potency [4] | Potency [6] | Potency [10] | Potency [11]
active: Potency [1] 4.69 µM | Potency [2] 4.18 µM | Potency [5] 8.33 µM | Potency [7] 18.7 µM | Potency [12] 16.6 µM | Potency [17] 16.6 µM | Potency [13] 0.0037 µM | Potency [15] 20.9 µM

CC(C)(C)NCC(O)c1ccc(O)c(CO)c1 (stereo unspecified)
active: Potency [7] 0.059 µM | Potency [8] 0.0264 µM | Potency [12] 0.0148 µM
inactive: Potency [1] | Potency [2] | Potency [16] | Potency [5] | Potency [9] | Potency [17] | Potency [14] | Potency [15]

Cn1cc(-c2ccc3nnc(C(F)(F)c4ccc5ncccc5c4)n3n2)cn1
active: Potency [1] 20.9 µM | Potency [19] 5.9 µM | Potency [7] 8.33 µM | Potency [12] 16.6 µM
inactive: Potency [2] | Potency [5] | Potency [6] | Potency [10]

CC(=O)Oc1ccccc1C(=O)O
active: Potency [3] 11.8 µM | Potency [5] 4.18 µM | Potency [7] 5.26 µM | Potency [8] 18.7 µM | Potency [18] 5.26 µM | Potency [12] 5.26 µM | Potency [14] 7.43 µM | Potency [15] 4.69 µM
inactive: Potency [1] | Potency [4] | Potency [6] | Potency [10] | Potency [11] | viability [13] 129%

CCOC(=O)N[C@@H]1CC[C@@H]2[C@@H](C1)C[C@H]1C(=O)O[C@H](C)[C@H]1[C@@H]2C=Cc1ccc(-c2cccc(F)c2)cn1
inactive: Potency [3] | Potency [4]
active: Potency [1] 14.8 µM | Potency [8] 20.9 µM | Potency [12] 23.5 µM

Nc1nc2ccc(OC(F)(F)F)cc2s1
active: Potency [7] 2.64 µM | Potency [10] 23.5 µM
inactive: Potency [1] | Potency [2] | Potency [14] | Potency [15]

CCN(CC)CCCC(C)Nc1ccnc2cc(Cl)ccc12 (stereo unspecified)
inactive: Potency [3] | Potency [4] | Potency [5] | Potency [6] | Potency [8] | Potency [9] | Potency [10] | Potency [11] | viability [13] 95.1%
active: Potency [1] 1.66 µM | Potency [15] 10.5 µM
